Most compounds without a hit are left out; they make up all but 2.4% or so of the library.
D2 PAM-1: HTS Assay for Positive Allosteric Modulators of the Human D2 Dopamine Receptor: Primary Screen for Potentiators. HEK293 T-REx D2, calcium flux, EC20 dopamine potentiation. 340,000 tested, 0.34% active. potentiation, % at 10 µM. D(2) dopamine receptor (Homo sapiens), P14416;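 active means potentiation over 3 SD above the plate norm, cut at about 30% in these data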
Target sequence (P14416 whole entry, looked up): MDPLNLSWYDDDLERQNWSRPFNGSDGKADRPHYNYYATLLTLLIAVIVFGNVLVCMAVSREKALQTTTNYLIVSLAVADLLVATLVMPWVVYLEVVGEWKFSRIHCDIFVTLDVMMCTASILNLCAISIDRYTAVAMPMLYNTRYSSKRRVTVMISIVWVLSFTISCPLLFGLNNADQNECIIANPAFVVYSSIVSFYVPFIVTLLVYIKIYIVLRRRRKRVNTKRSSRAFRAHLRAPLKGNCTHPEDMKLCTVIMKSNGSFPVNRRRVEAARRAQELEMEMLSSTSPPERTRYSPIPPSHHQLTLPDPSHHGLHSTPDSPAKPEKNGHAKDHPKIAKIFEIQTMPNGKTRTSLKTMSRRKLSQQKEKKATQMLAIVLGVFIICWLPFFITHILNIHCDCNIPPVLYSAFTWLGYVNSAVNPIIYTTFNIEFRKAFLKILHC
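Using a no-wash calcium dye in inducible, force-coupled HEK293 Trex cells expressing D2, we tracked fluorescence each second for 180 s after compound, then for 180 s after EC20 dopamine to detect augmented signalling.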
D2 ag-1: HTS Assay for Allosteric Agonists of the Human D2 Dopamine Receptor: Primary Screen for Agonists | D(2) dopamine receptor (Homo sapiens), P14416 | HEK293 T-REx D2 cells, calcium flux agonist mode | activation, % at 2 µM | 340,000 tested, 0.53% active | AID 485358, 2010;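 active means activation over 3 SD above normal in the single-dose calcium agonist read, cut at about 30% in these data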
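Tetracycline-induced HEK293 Trex cells with D2 receptor force-coupled to calcium signaling, plated overnight at 30 C and loaded with no-wash calcium dye. Calcium flux read kinetically for 180 s after compound addition; responses flag agonists.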
D2 antagonist: HTS Assay for Allosteric Antagonists of the Human D2 Dopamine Receptor: Primary Screen for Antagonists | 340,000 tested, 2% active | inhibition, % at 10 µM | HEK293 TREx D2 cells, calcium flux, dopamine EC80 | AID 485344, 2010; in the data active means inhibition above about 30%; inactive means below that, where a call was filed
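Dopamine at EC80 is the agonist stimulus; test compounds precede it by 180 s. Calcium flux read kinetically in a force-coupled, inducible HEK293 T-REx D2 cell line.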
D2 PAM-2: Beta-Arrestin HTS for Positive Allosteric Modulators of the Human D2 Dopamine Receptor: Potentiators | 360,000 tested, 0.23% active | potentiation, % (no concentration beside the values) | DiscoveRx D2 beta-arrestin cells, luminescence, 90 min; 100% = 57 uM dopamine signal | D(2) dopamine receptor (Homo sapiens), P14416; in the data active means potentiation above about 50%; inconclusive means mostly about 30% to 49%
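PathHunter beta-arrestin assay in DiscoveRx D2 cells. Compounds were added with an EC20 of dopamine (50 nM final) for 90 min at 37 deg C. Luminescence was read 1 h after detection reagent, with 57 uM dopamine as the EC100 control.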
D2 ag-2: Beta-Arrestin HTS for Positive Allosteric Modulators of the Human D2 Dopamine Receptor: Agonists. 360,000 tested, 0.084% active. D(2) dopamine receptor (Homo sapiens), P14416. AID 624465, 2012. DiscoveRx PathHunter D2 beta-arrestin, luminescence, 90 min; 100% = 57 uM dopamine signal. activation, % (concentration not given with the values); in the data active means activation above about 40%; inconclusive means between about 15% and that limit
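DiscoveRx PathHunter D2 beta-arrestin cells (2,100/well) attached overnight, then compound-stimulated 90 min at 37 C in HBSS/10 mM HEPES/0.1% Tween-20 buffer; beta-galactosidase complementation read by luminescence after 1 h at ambient temperature. Dopamine 57 uM final (EC100) as control.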
D3 arrestin ag: qHTS of D3 Dopamine Receptor Agonist: D3 Dopamine Receptor B-arrestin Agonist Confirmatory Assay; 2,300 tested, 4% active; Potency, µM (titrated, usually from 76.9 µM), hits mostly activators; shares compounds with D2 ag-1; DiscoveRx D3 beta-arrestin cells, luminescence, 90 min; AID 720506, 2013; further: nearly all actives have a fitted effect of over 70% in size
D2 ag-3: qHTS of D3 Dopamine Receptor Agonist: D2 Dopamine Receptor B-arrestin Agonist Counterscreen; shares compounds with D2 ag-1; DiscoveRx PathHunter D2 beta-arrestin, luminescence, 90 min; response scale: percent relative to full dopamine signal; Potency, µM (highest dose often 76.9 µM), most hits filed as activators; 2,300 tested, 5.9% active; AID 720507, 2013; further: nearly all actives have a fitted effect of over 70% in size
Numbers stand for hits; n = inactive; u = inconclusive; x = no result given. Unless noted, the call rests on the fitted dose curve; in most records, active means well fitted activation curve with a large enough effect; inconclusive means small, poorly fitted or top-dose-only effect; inactive means flat fitted curve, though single readings scatter.

SMILES	D2 PAM-1	D2 ag-1	D2 antagonist	D2 PAM-2	D2 ag-2	D3 arrestin ag	D2 ag-3
O=c1ccc(/C=C/c2ccccc2)nn1Cc1ccc(Cl)cc1Cl	n	n	n	n	n	x	x
COc1cc(C2N(Cc3ccccc3)CCN2Cc2ccccc2)ccc1OC(C)=O	n	n	n	n	n	n	n
C=CCN1CCc2nc(N)sc2CC1	n	88	89	81	69	0.089µM	0.045µM
Cn1c(=O)c2sccc2n2c(CCCC(=O)NCc3cccnc3)nnc12	n	n	n	n	n	x	x
COc1ccc(N2CCN(C(=O)c3ccc(C)c(NC(=O)c4nsc5ccccc45)c3)CC2)cc1	n	n	x	x	x	x	x
O=S(=O)(Nc1nc2ccccc2[nH]1)c1ccc2ccccc2c1	n	56	n	n	n	n	n
Cc1cc(NC(=O)CN2CCN(c3ccccn3)CC2)ccc1Br	n	37	n	n	n	16µM	n
O=C(c1nc2nc(-c3cccs3)cc(C(F)(F)F)n2n1)N1CCN(Cc2ccccc2)CC1	n	65	n	n	n	n	n
COc1ccc(C2C(=O)N(C3CCC(C)CC3)CC(=O)N2C2CCCCC2)cc1OC (stereo not drawn)	n	n	x	x	x	x	x
Cc1ccccc1CNC(=O)C(=O)NCC(c1ccc2c(c1)OCO2)N1CCOCC1 (stereo not drawn)	n	n	x	x	x	x	x
CCCCC(=O)Nc1ccc2c(c1)nc(CCN1CCN(c3ccccn3)CC1)n2C	n	67	51	n	n	u	u
COc1ccccc1Cc1nc2ccccc2nc1SCC(=O)Nc1ccc2c(c1)OCO2	n	n	x	x	x	x	x
COc1cc(OC)c2c(-c3ccccc3)cc(=O)oc2c1C(CCN1CCN(c2ccccc2)CC1)c1ccc(N(C)C)cc1 (stereo not drawn)	x	x	x	n	n	n	n
CCOC(=O)C1(C)CCCN1C(=O)c1cc(F)ccc1C (stereo not drawn)	x	x	x	n	n	x	x
O=C(NCc1ccc2c(c1)OCO2)C1CCCN1C(=O)Nc1ccccc1 (stereo not drawn)	n	n	66	n	n	n	n
CCOC(=O)N1CCN(CCCc2ccccc2)CC1	n	n	34	n	n	n	n
Cc1ccc(-c2nc3cc(Cl)ccc3o2)cc1NC(=O)c1cc2ccccc2o1	n	n	x	x	x	x	x
CCOc1ccc(Sc2cc(C(=O)NCc3ccccc3Cl)c3ccccc3n2)cc1	n	n	x	x	x	x	x
COc1ccccc1N1CCN(CC(=O)c2c(C)n(C)c3ccccc23)CC1	n	n	n	n	n	x	x
COc1ccc(Cl)c(NC(=O)NCCN2CCN(c3ccccc3)CC2)c1	n	n	n	n	n	x	x
O=C(Cn1c(=O)nc(-c2ccccc2)c2cc(Cl)ccc21)NCCc1ccccc1	n	n	x	x	x	x	x
COc1cc(-c2nc(C(=O)NC3CCCCC3)cc3c2[nH]c2ccccc23)cc(OC)c1OC	n	n	n	n	n	x	x
C/C(=N\NC(=O)C12CCC(C)(C(=O)O1)C2(C)C)c1ccccc1O (stereo not drawn)	n	83	82	n	u	u	u
CCCCNC(=O)c1cnn2c(C)c(Cc3c(C)cc(C)cc3C)c(C)nc12	n	n	x	x	x	x	x
O=C(NCCc1ccccc1)c1ccc(CS(=O)(=O)c2ccc(Br)cc2)o1	n	n	n	n	n	x	x

Compound activity: PubChem, National Center for Advancing Translational Sciences (NCATS)
